Assay [1] can be described thus: inhibitors of TNFa-induced NFkB p65 translocation, primary screen, imaging, HUVEC, MLSMR starter and 10KST1 sets (AID 438;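 active = inhibition above 20% together with a positive visual image hit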;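 note: compound added about 3h40 before a 20 min TNFalpha stimulation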;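 for inhibition: signal is the nuclear over cytoplasmic p65 intensity ratio per well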). The settings on record: HUVEC TNFa-induced p65 nuclear translocation; cell count: measured here: nuclei count (cytotoxicity indicator), at 2.08 µM; inhibition: at 2 µM, stronger effect = higher value, 0% TNFa-plus-vehicle, 100% no-TNFa wells.
A short description of assay [2]: reduction of polyQ htt aggregates in cells – imaging, exon1htt(103Q)mCFP cells, high-content imaging, primary screen (AID 483;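 active = visual image review flags a hit and inhibition of aggregation exceeds 20%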;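 note: compound exposure lasted 3 days before fixation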;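 for nuclei count: percent of the per-plate median nuclei count of sample wells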). The settings on record: exon1htt(103Q)mCFP cell line, aggregate imaging, at 2 µM; inhibition of aggregation: stronger effect = higher value; nuclei count: measured here: cell count, toxicity.
A short description of assay [3]: endothelial E-selectin expression blockers – imaging, HUVEC, immunofluorescence, MLSMR starter and 10KST1 sets, primary screen (AID 487;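 active = visually confirmed hit in the image check and inhibition above 20%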;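 for inhibition: signal is fraction of cell area covered by stained E-selectin grains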;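 for nuclei count: 100% = median nuclei count of all wells on the same plate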). The conditions noted are these: HUVEC TNFalpha-induced E-selectin immunofluorescence imaging, at 2 µM; inhibition: stronger effect = higher value; nuclei count: measured here: cell number, toxicity.
In assay [4] the target is Voltage-gated potassium channel subunit beta-2 (Rattus norvegicus) (UniProt P62483). Nature of the assay: inhibitors of rat Kvbeta2 reductase activity – biochemical, NADPH fluorescence, primary screen (AID 622;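 active = fluorescence slope higher than the sample average by over 3 SD, cut at about -0.22 in these data, passing the limit was not always enough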;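 note: slope of raw intensity against log time taken from 70 to 1610 s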). The settings on record: recombinant KvBeta, 4-cyanobenzaldehyde reduction, at 10 µM, stronger effect = higher value.
Assay [5] shares this target. Nature of the assay: enhancers of rat Kvbeta2 NADPH turnover – biochemical, NADPH fluorescence, primary screen (AID 623;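 active = NADPH fluorescence slope more negative than the mean of all samples by about 3 SD, 99.7% confidence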;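 note: fluorescence intensity change per second fitted from 20 to 320 s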). The conditions noted are these: Recombinant KvBeta, NADPH fluorescence decrease slope, 10 min; at 10 µM; stronger effect = lower value.
Assay [6] has as its target Alpha-2C adrenergic receptor (Homo sapiens) (UniProt P18825). The assay can be described thus: compounds altering alpha2C-coupled GIRK flux – cell-based, HEK293 alpha2C/GIRK1/2, thallium flux, primary screen (AID 624;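 active = fluorescence slope after compound addition differing from the mean of all screened samples at 99.7% confidence, in either direction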;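 note: slope of fluorescence ratio to pre-addition baseline per second over 15 to 24 s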). The conditions noted are these: thallium flux BTC fluorescence, at 10 µM, actives lie on both sides.
Assay [7] in a line: blockers of RIG-like receptor reporter activation – cell-based, Sendai virus stimulus, luciferase, 10K MLSCN set, TLR/RLR signaling modifier project, primary screen (AID 602276).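 Note: firefly luciferase from ISG56 promoter only with Renilla not read in this screen; 0% = Sendai virus plus DMSO and 100% = medium plus DMSO without virus.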 The conditions noted are these: HEK293 RL24 IRF3 luciferase reporter, at 10 µM, stronger effect = higher value.
A short description of assay [8]: TLR3 IRF3 reporter activation blockers – cell-based, poly I:C stimulus, luciferase, 10K MLSCN set, primary screen (AID 602277;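 active = inhibition of the reporter signal at or above 50%; inactive = inhibition below 50%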). The settings on record: HEK293-TLR3 RL24 IRF3 luciferase reporter, at 10 µM, stronger effect = higher value.

SMILES strings stand for the structures. Active and inactive are the calls of the source.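 Rule for the calls, unless noted: active = inhibition at or above 50% at 10 µM; inactive = inhibition below 50%.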

Sequence of Voltage-gated potassium channel subunit beta-2 (Rattus norvegicus) (P62483 whole entry, looked up): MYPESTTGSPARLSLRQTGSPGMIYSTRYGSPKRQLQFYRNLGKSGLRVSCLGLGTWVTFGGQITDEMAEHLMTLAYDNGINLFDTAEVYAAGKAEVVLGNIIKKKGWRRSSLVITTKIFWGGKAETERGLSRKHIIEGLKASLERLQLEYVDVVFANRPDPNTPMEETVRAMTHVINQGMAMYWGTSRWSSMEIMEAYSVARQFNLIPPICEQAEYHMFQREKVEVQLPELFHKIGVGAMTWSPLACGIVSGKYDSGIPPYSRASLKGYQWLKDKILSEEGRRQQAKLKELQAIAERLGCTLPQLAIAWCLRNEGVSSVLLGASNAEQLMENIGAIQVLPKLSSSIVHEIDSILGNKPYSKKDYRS
Sequence of Alpha-2C adrenergic receptor (Homo sapiens) (P18825 whole entry, looked up): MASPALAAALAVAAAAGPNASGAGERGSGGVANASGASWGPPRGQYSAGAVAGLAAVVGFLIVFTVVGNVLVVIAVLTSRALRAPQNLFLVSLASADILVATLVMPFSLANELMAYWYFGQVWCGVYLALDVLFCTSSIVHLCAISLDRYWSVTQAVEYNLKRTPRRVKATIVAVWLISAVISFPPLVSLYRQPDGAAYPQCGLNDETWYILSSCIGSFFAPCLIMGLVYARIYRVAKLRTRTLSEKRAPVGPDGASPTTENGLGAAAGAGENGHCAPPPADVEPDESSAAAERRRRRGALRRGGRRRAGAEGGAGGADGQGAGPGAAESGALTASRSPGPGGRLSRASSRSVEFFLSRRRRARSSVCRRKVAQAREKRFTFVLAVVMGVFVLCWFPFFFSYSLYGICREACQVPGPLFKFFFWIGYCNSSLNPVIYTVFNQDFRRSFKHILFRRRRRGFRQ

Turning to `CCCCC(=O)NCCc1cc2c(C)ccc(C)c2[nH]c1=O`, in assay [1], the cell count is 699. For the same compound, the inhibition in assay [1] is -1% (inactive); in assay [3] it was -13.4% (inactive); in assay [7] it was 10.6% (inactive); in assay [8], 22.7% (inactive). In addition, in assay [2], the inhibition of aggregation is -22.4% (inactive). The nuclei count in assay [2] came out at 105%; in assay [3] it was 102%. Further, the fluorescence slope in assay [4] is -0.552 (inactive). The NADPH fluorescence slope in assay [5] was -3.7e-05 (inactive). For the same compound, in assay [6], the slope is 0.00563 (inactive).
For the compound `CC1C=CC(C)C(C(=O)O)C1C(=O)O` (centres undefined), the cell count in assay [1] was 543. Further, the inhibition is -4.4% (inactive) in assay [1], -15.8% (inactive) in assay [3], 7.99% (inactive) in assay [7] and 41.3% (inactive) in assay [8]. Besides, the inhibition of aggregation in assay [2] was 13% (inactive). Further, the nuclei count in assay [2] worked out at 46.5%; in assay [3], 96%. Moreover, in assay [4], the fluorescence slope was -0.476 (inactive). For the same compound, the NADPH fluorescence slope in assay [5] was -5.7e-05 (inactive). Further, the slope in assay [6] is 0.00278 (inactive).
`CC(C)Cn1c(N)c(C(=O)COC(=O)c2ccc3c(c2)OCCO3)c(=O)n(C)c1=O`: the cell count in assay [1] turned out to be 365. In addition, the inhibition in assay [1] is -4.4% (inactive); in assay [3], -5.7% (inactive); in assay [7] it was -14.6% (inactive); in assay [8], -49.5% (inactive). Moreover, the inhibition of aggregation in assay [2] was -5.7% (inactive). Moreover, the nuclei count in assay [2] was 75.7%; in assay [3], 106%. For the same compound, in assay [4], the fluorescence slope is -0.575 (inactive). Besides, the NADPH fluorescence slope in assay [5] was -6.3e-05 (inactive). The slope in assay [6] was 0.0066 (inactive).
In the case of `CC1=C(C(=O)Nc2ccccc2)C(c2ccccn2)n2nc(CCCO)nc2N1` (centres undefined), in assay [1], the cell count was 662. In addition, the inhibition is 6.2% (inactive) in assay [1], -8.5% (inactive) in assay [3], 9.62% (inactive) in assay [7] and 29.7% (inactive) in assay [8]. In assay [2], the inhibition of aggregation is 13.8% (inactive). Further, the figures for the nuclei count in assay [2] and in assay [3] were 93.5% and 116%, respectively. The fluorescence slope in assay [4] is -0.532 (inactive). Moreover, the NADPH fluorescence slope in assay [5] is -2.2e-05 (inactive). In addition, the slope in assay [6] was 0.00679 (inactive).
Turning to `COc1ccc(OC)c(C(=O)c2coc3ccc(O)c(CN4CCOCC4)c23)c1`, the cell count in assay [1] was determined as 282. For the same compound, the inhibition in assay [1] is 2.9% (inactive); in assay [3], -28.2% (inactive); in assay [7], 6.31% (inactive); in assay [8], 23% (inactive). Also, in assay [2], the inhibition of aggregation is -12.4% (inactive). For the same compound, the nuclei count in assay [2] was 120%; in assay [3], 109%. In addition, the fluorescence slope in assay [4] was -0.561 (inactive). The NADPH fluorescence slope in assay [5] is -9.1e-06 (inactive). Further, the slope in assay [6] is 0.00423 (inactive).
`CC1CCCCN1CCNS(=O)(=O)c1ccc2c(c1)oc(=O)n2C` (centres undefined): in assay [1], the cell count was found to be 248. In addition, the inhibition in assay [1] is 0.3% (inactive); in assay [3] it was 18.9% (inactive); in assay [7], 15.8% (inactive); in assay [8] it was 18.5% (inactive). Moreover, the inhibition of aggregation in assay [2] was 4.6% (inactive). The nuclei count in assay [2] came to 89.3%; in assay [3] it was 88.9%. Further, the fluorescence slope in assay [4] is -0.424 (inactive). Moreover, the NADPH fluorescence slope in assay [5] was -6.8e-05 (inactive). The slope in assay [6] is 0.00417 (inactive).
In the case of `COc1ccc(N2CC(C(=O)Nc3ccc(F)cc3F)CC2=O)cc1` (centres undefined), the cell count in assay [1] was found to be 281. Also, the inhibition in assay [1] was -3.5% (inactive); in assay [3], 12% (inactive); in assay [7], 14.4% (inactive); in assay [8], 20.8% (inactive). The inhibition of aggregation in assay [2] was -30.8% (inactive). Further, the nuclei count stood at 111% in assay [2] and 104% in assay [3]. Also, the fluorescence slope in assay [4] is -0.514 (inactive). In assay [5], the NADPH fluorescence slope was -1.3e-05 (inactive). In addition, in assay [6], the slope is 0.00428 (inactive).
With `C=COCCNC(=O)Nc1ccc(Cl)c(Cl)c1`, the cell count in assay [1] was 387. The inhibition in assay [1] is -7% (inactive); in assay [3] it was -170% (inactive); in assay [7], -35.4% (inactive); in assay [8], -41.6% (inactive). For the same compound, the inhibition of aggregation in assay [2] is 4.5% (inactive). Also, the nuclei count came out at 101% in assay [2] and 119% in assay [3]. For the same compound, the fluorescence slope in assay [4] was -0.348 (inactive). In addition, in assay [5], the NADPH fluorescence slope was -4.7e-05 (inactive). Also, in assay [6], the slope is 0.00498 (inactive).
For `Cc1cc(C)n2c(SCCN3C(=O)c4ccccc4C3=O)nnc2n1`, the cell count in assay [1] was 787. The inhibition in assay [1] was -5.1% (inactive); in assay [3], -8.9% (inactive); in assay [7], 10.1% (inactive); in assay [8], 24.4% (inactive). For the same compound, in assay [2], the inhibition of aggregation was 12.4% (inactive). Further, the figures for the nuclei count in assay [2] and in assay [3] were 126% and 107%, respectively. Also, the fluorescence slope in assay [4] was -0.572 (inactive). For the same compound, the NADPH fluorescence slope in assay [5] is -1.7e-05 (inactive). The slope in assay [6] was 0.00697 (inactive).
Consider `CCCOc1ccc(N2C(=O)CC(SCCN)C2=O)cc1` (centres undefined), for which the cell count in assay [1] amounted to 428. For the same compound, the inhibition is -8.7% (inactive) in assay [1], -48.7% (inactive) in assay [3], -37.6% (inactive) in assay [7] and -77.1% (inactive) in assay [8]. The inhibition of aggregation in assay [2] was -9.8% (inactive). For the same compound, the nuclei count in assay [2] and in assay [3] was 116% throughout. Besides, the fluorescence slope in assay [4] is -0.4 (inactive). The NADPH fluorescence slope in assay [5] was -1.8e-05 (inactive). For the same compound, the slope in assay [6] was 0.00441 (inactive).
For the compound `C/C=C/Cn1c(Br)nc2c1c(=O)[nH]c(=O)n2C`, the cell count in assay [1] turned out to be 650. For the same compound, the inhibition in assay [1] was 10.6% (inactive); in assay [3] it was 20.1% (inactive); in assay [7], 15.1% (inactive); in assay [8], 10.7% (inactive). The inhibition of aggregation in assay [2] was -10.8% (inactive). The nuclei count in assay [2] came out at 73%; in assay [3], 103%. The fluorescence slope in assay [4] was -0.625 (inactive). Further, the NADPH fluorescence slope in assay [5] was -4.7e-05 (inactive). Besides, the slope in assay [6] is 0.00443 (inactive).
Regarding `CCCC(=O)Nc1cnc(NC(=O)c2cccc(F)c2)cc1C`, the cell count in assay [1] was found to be 465. Also, the inhibition is 14.1% (inactive) in assay [1], 46% (inactive) in assay [3], -24.4% (inactive) in assay [7] and -162% (inactive) in assay [8]. The inhibition of aggregation in assay [2] is 6.6% (inactive). In addition, the nuclei count was determined as 95.6% in assay [2] and 103% in assay [3]. The fluorescence slope in assay [4] is -0.563 (inactive). The NADPH fluorescence slope in assay [5] is 4e-05 (inactive). Also, in assay [6], the slope is 0.00559 (inactive).
Take `CCOc1ccc(C(=O)N2CCN(C(=O)c3ccco3)CC2)cc1OCC`: the cell count in assay [1] is 558. Also, the inhibition in assay [1] was -2.7% (inactive); in assay [3], 28.1% (inactive); in assay [7], 12% (inactive); in assay [8], 21.2% (inactive). Moreover, the inhibition of aggregation in assay [2] was -6.8% (inactive). In addition, the nuclei count in assay [2] is 111%; in assay [3], 93.4%. Further, in assay [4], the fluorescence slope is -0.367 (inactive). The NADPH fluorescence slope in assay [5] was 4.3e-05 (inactive). Also, the slope in assay [6] is 0.00675 (inactive).
With `Cc1csc(NC(=O)c2cc3c(s2)-c2ccccc2OC3)n1`, in assay [1], the cell count came out at 417. Also, the inhibition was 8.8% (inactive) in assay [1], -27.8% (inactive) in assay [3], -42% (inactive) in assay [7] and -118% (inactive) in assay [8]. The inhibition of aggregation in assay [2] was 27.8% (inactive). Besides, the nuclei count was 121% in assay [2] and 103% in assay [3]. Besides, the fluorescence slope in assay [4] is -0.247 (inactive). For the same compound, the NADPH fluorescence slope in assay [5] was -1.9e-06 (inactive). Further, the slope in assay [6] was 0.00681 (inactive).

The values above are taken from PubChem BioAssay.
